Results filed as inconclusive are left out. A number with no mark means an inactive call. Active and inactive are the calls of the source. Calls come from the whole dose curve; as a rule, active = well fitted inhibition curve with a large enough effect in the repeat runs; inconclusive = weak or mixed curves; inactive = no such curve, though single readings can be large or run the other way.
Molecular target: Cytochrome P450 2C9 (Homo sapiens) (UniProt P11712)
Assay: Cytochrome P450 Family 2 Subfamily C Member 9 (CYP2C9) small molecule antagonists: luciferase reporter qHTS assay (AID 1671198)
Conditions: P450-Glo CYP2C9 enzyme assay, luciferin luminescence; series mostly up to 115 µM; activity change, negative = inhibition: at the top concentration
Summary of the method: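 P450-Glo proluciferin substrate with CYP2C9 enzyme; 10 min RT preincubation, then NADPH regeneration 1 h at 37C; luciferin detection reagent 20 min RT, luminescence in relative luminescence units.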
% is set by controls: 0 for no effect and ±100 for the full control effect; potency is the fitted concentration of half-maximal effect.
Note: nearly all actives have a fitted effect of over 50% in size.

Chain of Cytochrome P450 2C9 (Homo sapiens) (P11712 whole entry, looked up): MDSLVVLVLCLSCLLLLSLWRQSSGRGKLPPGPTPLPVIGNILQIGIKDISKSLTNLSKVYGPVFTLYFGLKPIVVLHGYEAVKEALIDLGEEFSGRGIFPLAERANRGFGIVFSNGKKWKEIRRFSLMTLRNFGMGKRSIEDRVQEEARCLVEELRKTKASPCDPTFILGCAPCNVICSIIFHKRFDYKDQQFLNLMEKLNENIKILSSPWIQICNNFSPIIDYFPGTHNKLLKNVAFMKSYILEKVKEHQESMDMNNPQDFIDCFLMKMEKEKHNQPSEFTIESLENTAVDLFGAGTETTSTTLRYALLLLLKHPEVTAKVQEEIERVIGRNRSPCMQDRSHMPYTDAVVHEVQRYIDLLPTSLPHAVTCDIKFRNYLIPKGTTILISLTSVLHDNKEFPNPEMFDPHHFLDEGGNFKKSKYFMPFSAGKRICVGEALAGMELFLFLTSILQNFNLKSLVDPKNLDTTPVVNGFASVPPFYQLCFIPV

SMILES | activity change, negative = inhibition | Potency
CC(=O)OCCC(C)CC(C)(C)C (stereo unspecified) | -10.4% | 
C[C@@H]1C[C@H]2[C@@H]3CCC4=CC(=O)C=C[C@]4(C)[C@@]3(F)[C@@H](O)C[C@]2(C)[C@@]1(O)C(=O)COP(=O)(O)O | -19.8% | 
CCN(Cc1cccc(S(=O)(=O)O)c1)c1ccc(C(=C2C=CC(=[N+](CC)Cc3cccc(S(=O)(=O)O)c3)C=C2)c2ccc(O)cc2S(=O)(=O)[O-])cc1 |  | 6.83 µM (active)
CC(CCc1ccc(O)cc1)NCCc1ccc(O)c(O)c1 (stereo unspecified) | -18.6% [at 53 µM] | 
COC1CCC=CO1 (stereo unspecified) | 3.16% | 
CC(C)(C)CCCCCCOC(=O)c1ccccc1C(=O)OCCCCCCC(C)(C)C | -12.3% | 
O=C(c1ccccc1)C1CCC1 | -7.62% | 
Oc1ccc2c(c1)Cc1ccccc1-2 |  | 35.6 µM (active)
O=[N+]([O-])c1ccc2ncccc2c1 | 0.0245% | 
O=c1[nH]c2cc(C(F)(F)F)c(N3CCOCC3)cc2n(CP(=O)(O)O)c1=O | 6.36% [at 53 µM] | 
CC(C)OC(=O)c1ccccc1C(=O)OC(C)C |  | 39.9 µM (active)
COc1ccc(C(=O)NCc2ccc(OCCN(C)C)cc2)cc1OC | 2.63% [at 53 µM] | 
O=c1[nH][nH]c(=O)c2cc([N+](=O)[O-])ccc12 | 2.41% | 
COc1ccc(-n2nc(C(F)F)cc2-c2ccc(S(C)=O)cc2)cc1 (stereo unspecified) |  | 31.7 µM (active)
O=C(NS(=O)(=O)/C=C/c1ccccc1)c1ccc(F)cc1Cl |  | 10 µM (active)
N[C@@H](Cc1cc(I)c(O)c(I)c1)C(=O)O |  | 38.9 µM (active)
O=S(=O)(Cl)c1c(Cl)cccc1Cl | -9.29% | 
CC(=O)C(C)=O | -4.39% | 
CC[C@@H](CO)NCCN[C@@H](CC)CO | 11.2% [at 53 µM] | 

SMILES | activity change, negative = inhibition | Potency
CCN(CC)c1ccc(C(=C2C=CC(=[N+](CC)CC)C=C2)c2ccc(S(=O)(=O)O)cc2S(=O)(=O)[O-])cc1 |  | 14.2 µM (active)
O=CNNC=O | 0.377% | 
FC(F)(F)C(F)(F)C(F)(F)C(F)(F)CCI | -11.7% [at 53 µM] | 
CCCCCc1ccco1 |  | 26 µM (active)
Nc1ccc(F)cc1 | -2.62% | 
CCCCCCCCCCCSCC(=O)O |  | 71 µM (active)
O=C1NC(=O)c2cccc3cccc1c23 | 66.9% | 
OCC(CO)n1cnc(-c2ccc(F)cc2)c1-c1ccnc(Oc2ccccc2)n1 |  | 35.6 µM (active)
CCNc1nc(N)nc(Cl)n1 | -0.869% | 
CCCCCCCCCCCCCC(=O)OCC(O)CO (stereo unspecified) |  | 22.4 µM (active)
Cc1cc([N+](=O)[O-])ccc1N |  | 39.4 µM (active)
CC1CCCC(=O)C1=O (stereo unspecified) | 0.217% | 
CC(=O)NNC(C)=O | 5.2% | 
O=C(/C=C/c1ccc([N+](=O)[O-])cc1)c1ccccc1 |  | 11.3 µM (active)
O=P(O)(O)Oc1ccccc1 | -9.99% | 
O=C(O)CCS | 1.55% | 
C/C(C=O)=C\c1ccccc1 | 6.11% | 
CC(C)(C)C1(CCc2ccc(Cl)cc2)CO1 (stereo unspecified) |  | 17.8 µM (active)
CSSc1ccoc1C | -21.7% | 

Molecular target: Cytochrome P450 1A2 (Homo sapiens) (UniProt P05177)
Assay: Cytochrome P450 Family 1 Subfamily A Member 2 (CYP1A2) small molecule antagonists: luciferase reporter qHTS assay (AID 1671199)
Conditions: P450-Glo CYP1A2 enzyme, luciferin luminescence, 1 h; series mostly up to 115 µM; activity change, negative = inhibition: at the top concentration
Summary of the method: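 Quantitative high-throughput format using the P450-Glo CYP1A2 system. Reaction initiated by NADPH regeneration solution, 1 h at room temperature, then stopped with detection reagent; luminescence measured 20 min later.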

Chain of Cytochrome P450 1A2 (Homo sapiens) (P05177 whole entry, looked up): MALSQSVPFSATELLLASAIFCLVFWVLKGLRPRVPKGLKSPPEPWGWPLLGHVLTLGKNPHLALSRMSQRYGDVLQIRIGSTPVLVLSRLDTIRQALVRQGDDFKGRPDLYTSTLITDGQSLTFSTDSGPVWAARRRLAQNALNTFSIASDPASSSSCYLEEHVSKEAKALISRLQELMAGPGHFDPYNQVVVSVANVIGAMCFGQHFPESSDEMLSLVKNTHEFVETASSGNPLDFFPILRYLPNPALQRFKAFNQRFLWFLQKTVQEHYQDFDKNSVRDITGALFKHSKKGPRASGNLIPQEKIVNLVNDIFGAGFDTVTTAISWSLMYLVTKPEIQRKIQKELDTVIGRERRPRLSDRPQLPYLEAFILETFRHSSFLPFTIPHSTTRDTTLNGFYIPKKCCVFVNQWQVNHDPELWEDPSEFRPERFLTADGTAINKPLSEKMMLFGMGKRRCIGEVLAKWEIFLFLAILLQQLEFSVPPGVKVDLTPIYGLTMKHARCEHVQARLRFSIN

SMILES | activity change, negative = inhibition | Potency
CC(=O)OCCC(C)CC(C)(C)C (stereo unspecified) | -22.5% | 
C[C@@H]1C[C@H]2[C@@H]3CCC4=CC(=O)C=C[C@]4(C)[C@@]3(F)[C@@H](O)C[C@]2(C)[C@@]1(O)C(=O)COP(=O)(O)O | -11.9% | 
CCN(Cc1cccc(S(=O)(=O)O)c1)c1ccc(C(=C2C=CC(=[N+](CC)Cc3cccc(S(=O)(=O)O)c3)C=C2)c2ccc(O)cc2S(=O)(=O)[O-])cc1 |  | 17.2 µM (active)
CC(CCc1ccc(O)cc1)NCCc1ccc(O)c(O)c1 (stereo unspecified) | 3.96% [at 53 µM] | 
COC1CCC=CO1 (stereo unspecified) | -8.42% | 
CC(C)(C)CCCCCCOC(=O)c1ccccc1C(=O)OCCCCCCC(C)(C)C | -16.6% | 
O=C(c1ccccc1)C1CCC1 | -24.5% | 
Oc1ccc2c(c1)Cc1ccccc1-2 |  | 3.56 µM (active)
O=[N+]([O-])c1ccc2ncccc2c1 |  | 1.59 µM (active)
O=c1[nH]c2cc(C(F)(F)F)c(N3CCOCC3)cc2n(CP(=O)(O)O)c1=O | -2.41% [at 53 µM] | 
CC(C)OC(=O)c1ccccc1C(=O)OC(C)C |  | 3.56 µM (active)
COc1ccc(C(=O)NCc2ccc(OCCN(C)C)cc2)cc1OC | -15.3% [at 53 µM] | 
O=c1[nH][nH]c(=O)c2cc([N+](=O)[O-])ccc12 | -13.8% | 
COc1ccc(-n2nc(C(F)F)cc2-c2ccc(S(C)=O)cc2)cc1 (stereo unspecified) |  | 31.7 µM (active)
O=C(NS(=O)(=O)/C=C/c1ccccc1)c1ccc(F)cc1Cl | -8.17% | 
N[C@@H](Cc1cc(I)c(O)c(I)c1)C(=O)O | 2.61% [at 53 µM] | 
O=S(=O)(Cl)c1c(Cl)cccc1Cl | -9.03% | 
CC(=O)C(C)=O | -19.8% | 
CC[C@@H](CO)NCCN[C@@H](CC)CO | 6.97% [at 53 µM] | 

SMILES | activity change, negative = inhibition | Potency
CCN(CC)c1ccc(C(=C2C=CC(=[N+](CC)CC)C=C2)c2ccc(S(=O)(=O)O)cc2S(=O)(=O)[O-])cc1 |  | 10 µM (active)
O=CNNC=O | -18.8% | 
FC(F)(F)C(F)(F)C(F)(F)C(F)(F)CCI | -21.5% [at 53 µM] | 
CCCCCc1ccco1 |  | 36.8 µM (active)
Nc1ccc(F)cc1 | 2.36% | 
CCCCCCCCCCCSCC(=O)O | -20.4% | 
O=C1NC(=O)c2cccc3cccc1c23 |  | 3.17 µM (active)
OCC(CO)n1cnc(-c2ccc(F)cc2)c1-c1ccnc(Oc2ccccc2)n1 | -22.2% | 
CCNc1nc(N)nc(Cl)n1 |  | 31.7 µM (active)
CCCCCCCCCCCCCC(=O)OCC(O)CO (stereo unspecified) |  | 22.4 µM (active)
Cc1cc([N+](=O)[O-])ccc1N |  | 3.51 µM (active)
CC1CCCC(=O)C1=O (stereo unspecified) | -14.8% | 
CC(=O)NNC(C)=O | -12.3% | 
O=C(/C=C/c1ccc([N+](=O)[O-])cc1)c1ccccc1 |  | 5.04 µM (active)
O=P(O)(O)Oc1ccccc1 | -14.6% | 
O=C(O)CCS | -15.5% | 
C/C(C=O)=C\c1ccccc1 | -11.8% | 
CC(C)(C)C1(CCc2ccc(Cl)cc2)CO1 (stereo unspecified) |  | 20 µM (active)
CSSc1ccoc1C | -12.1% | 
